Data from ChEMBL document CHEMBL3433997, “St. Jude Leishmania screening dataset” (2016).

target: Solute carrier family 2, facilitated glucose transporter member 1 (Homo sapiens) (UniProt P11166); test: ST_JUDE_LEISH: Cytotoxicity at 2uM final concentration against transgenic Leishmania Mexicana promastigotes LmGLUT1 that are glucose transport deficient and complemented with the human glucose transporter GLUT1. Activity is measured by DNA content using SYBR green in vitro; format: functional
Sequence (P11166 whole entry): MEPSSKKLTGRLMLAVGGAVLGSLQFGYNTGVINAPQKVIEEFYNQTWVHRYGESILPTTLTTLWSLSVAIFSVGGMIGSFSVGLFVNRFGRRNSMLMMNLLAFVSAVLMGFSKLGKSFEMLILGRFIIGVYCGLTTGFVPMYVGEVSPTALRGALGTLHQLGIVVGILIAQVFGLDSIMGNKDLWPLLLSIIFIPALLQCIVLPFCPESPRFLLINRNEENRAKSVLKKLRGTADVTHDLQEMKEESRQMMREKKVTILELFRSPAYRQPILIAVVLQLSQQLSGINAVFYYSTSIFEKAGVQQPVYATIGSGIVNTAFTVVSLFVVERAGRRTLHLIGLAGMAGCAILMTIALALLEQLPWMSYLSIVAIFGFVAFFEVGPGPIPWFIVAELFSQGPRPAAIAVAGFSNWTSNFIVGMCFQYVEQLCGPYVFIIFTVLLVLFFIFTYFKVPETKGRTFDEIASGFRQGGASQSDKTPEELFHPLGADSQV

**Q.** With `COc1ccc2nccc([C@@H](O)CN3CCC(NCc4cc5ccccc5nn4)CC3)c2c1` as the compound, how does the inhibition read?
**A.** 6.88%

**Q.** Which inhibition does the source give for `CC(C)(C)C(=O)Nc1c(-c2cc(=O)oc3cc4c(cc23)CCC4)oc2ccccc12` here?
**A.** 4.02%

**Q.** How did the inhibition turn out when `O=S(=O)(Nc1cccc(CCN2CCC(N3CCCCC3)CC2)c1)c1ccc(Cl)cc1` was run?
**A.** 1.09%

**Q.** For `Clc1cccc(Cl)c1CCNCC1CCN(CC2CCCCC2)CC1`, which inhibition is on record?
**A.** 5.48%

**Q.** How did the inhibition turn out when `COc1ccc(C=Cc2ccc(-c3c(C)[nH]c(C)c(Cl)c3=O)cc2)cc1OC` was run?
**A.** -0.83%

**Q.** With `COc1ccccc1-c1cc(C(=O)N2CCN(S(=O)(=O)c3ccc(C)cc3)CC2)[nH]n1` as the compound, how does the inhibition read?
**A.** 6.02%

**Q.** For `CN(C)CC1CCCN1Cc1ccccc1-c1cnn(C)c(=O)c1Oc1cccc(C#N)c1` (stereo unspecified), which inhibition is on record?
**A.** 1.03%

**Q.** How did the inhibition turn out when `Nc1nc(N)c2c3c(ccc2n1)CCC3` was run?
**A.** 0.87%

**Q.** Which inhibition does the source give for `Cc1c(Cc2ccc(F)cc2)c(Cl)nc2nc(N)nc(N)c12` here?
**A.** 0.75%

**Q.** For `CCCCC(=O)Nc1nc2ccc([N+](=O)[O-])cc2s1`, which inhibition is on record?
**A.** 1.98%

**Q.** With `CN(C)CCNCc1ccc(-c2ccc(-c3nc4ccccc4[nH]3)s2)cc1` as the compound, how does the inhibition read?
**A.** 13.7%

target: Hexose transporter 1 (Plasmodium falciparum) (UniProt O97467); test: ST_JUDE_LEISH: Cytotoxicity at 2uM final concentration against transgenic Leishmania Mexicana promastigotes LmPfHT that are glucose transport deficient and complemented with the Plasmodium falciparum hexose transporter. Activity is measured by DNA content using SYBR green in vitro; format: functional

**Q.** `O=C(Nc1cc(Cl)cc(Cl)c1)Nc1ccnc2ccccc12` was tested. Which inhibition did it give?
**A.** 2.02%

**Q.** With `CN(C)CCOc1ccc2c(=O)cc(CCc3cccc(F)c3F)n(CC(=O)N(C)Cc3ccc(-c4ccc(C(F)(F)F)cc4)cc3)c2c1` as the compound, how does the inhibition read?
**A.** -0.55%

**Q.** Which inhibition does the source give for `Cc1csc(-c2nonc2NC(=O)COc2ccccc2C(C)C)n1` here?
**A.** -1.84%

**Q.** `CCOC(=O)c1c[nH]c2c(sc3cc(OC)ccc32)c1=O` was tested. Which inhibition did it give?
**A.** -0.51%

**Q.** How did the inhibition turn out when `COc1cc(-c2nc(-c3ccccc3)c(-c3ccccc3)[nH]2)ccc1OCCN(C)C` was run?
**A.** 1.4%

**Q.** `Cc1ccccc1C1CCN(C2CCC(NC(=O)/C=C/c3cccc(F)c3F)CC2)CC1` (stereo unspecified) was tested. Which inhibition did it give?
**A.** 4.6%

**Q.** For `OCC1CCN(Cc2ccc(-c3ccc(-c4nc5ccccc5[nH]4)cc3)cc2)CC1`, which inhibition is on record?
**A.** 5.06%

**Q.** For `CNS(=O)(=O)c1ccc2c(c1)nc(C1CCN(CC3CCC(NC(=O)/C=C/c4ccc(Cl)c(Cl)c4)CC3)CC1)n2C` (stereo unspecified), which inhibition is on record?
**A.** 10.9%

**Q.** How did the inhibition turn out when `Cc1cc(N)c2cc(NC(=O)/C=C/c3ccccc3Cl)ccc2n1` was run?
**A.** 0.57%

**Q.** `Nc1cc(-c2cccc(Cl)c2)nn1-c1ccnc2cc(Cl)ccc12` was tested. Which inhibition did it give?
**A.** -0.13%

**Q.** With `CCCCCCCN(Cc1ccc(OC(C)(C)C(=O)OCC)cc1)C(=O)Nc1ccccc1OCC` as the compound, how does the inhibition read?
**A.** -1.76%

**Q.** How did the inhibition turn out when `OC(c1ccccc1)C1CN(CCc2ccccc2)CCC1(O)c1ccccc1` (stereo unspecified) was run?
**A.** -1.7%

**Q.** For `COc1ccc2nc(-c3ccccc3)cc(NCCN(C)C)c2c1`, which inhibition is on record?
**A.** 9.21%

**Q.** With `CC(C)C[C@@H](/C=N/N1CCNC1=O)NC(=O)[C@H](CC(C)C)NC(=O)c1ccc(OCCN2CCOCC2)cc1` as the compound, how does the inhibition read?
**A.** 6.5%

**Q.** With `O=C(NC1CCCCC1)N(CCCn1ccnc1)Cc1csc(-c2ccc(CNCc3ccccc3)cc2)n1` as the compound, how does the inhibition read?
**A.** 0.82%

**Q.** `Cc1cc(CNCCCCCCCNCc2ccc(-c3ccccc3)cc2)ccc1O` was tested. Which inhibition did it give?
**A.** 1.76%

**Q.** For `CN1CCCN(Cc2cccc(-c3ccc(NC(=O)c4cccc(C#N)c4)cc3)c2)CC1`, which inhibition is on record?
**A.** 12.9%

**Q.** `CC(NC(=O)c1ccc(O)c(-c2ccc(Cl)c(Cl)c2)c1)C(=O)NCCN1CCOCC1` (stereo unspecified) was tested. Which inhibition did it give?
**A.** 2.13%

**Q.** How did the inhibition turn out when `Cc1nc2c(s1)c(=O)cc(CCc1cccc(F)c1F)n2CC(=O)N(Cc1ccc(-c2ccc(C(F)(F)F)cc2)cc1)C1CCN(C(C)C)CC1` was run?
**A.** 0.83%

**Q.** With `CCc1c[nH]c2c(N(c3ccccc3)S(C)(=O)=O)cc(C(=O)N[C@@H](Cc3ccccc3)[C@H](O)CNCc3cccc(C(F)(F)F)c3)cc12` as the compound, how does the inhibition read?
**A.** 1.54%

**Q.** For `O=C(Nc1cccc(-c2cccc(-c3nc4cc(C(F)(F)F)ccc4[nH]3)c2)c1)c1csnn1`, which inhibition is on record?
**A.** 9.97%

**Q.** Which inhibition does the source give for `N#Cc1ccc2c(c1)CCN(CCC1CCC(NC(=O)Nc3cnc4ccccc4c3)CC1)C2` (stereo unspecified) here?
**A.** 3.15%

**Q.** For `CCS(=O)(=O)N1CCN(c2nc(-c3ccccc3)nc(COC)c2Cc2ccccc2F)CC1`, which inhibition is on record?
**A.** 2.32%

**Q.** How did the inhibition turn out when `Cc1ccc(CON2C(N)=NC(N)=NC23CCCCC3)c2ccccc12` was run?
**A.** 2.42%

**Q.** With `Cc1cc(N[C@@H](CC(C)C)C(=O)NCCOc2ccccc2)nc(NCC2CCCCC2)n1` as the compound, how does the inhibition read?
**A.** 9.67%

**Q.** With `Cn1cc(C2CCN(CCCCNC(=O)c3sc(-c4ccc(C(F)(F)F)cc4)nc3CO)CC2)c2ccccc21` as the compound, how does the inhibition read?
**A.** -1.85%

**Q.** With `COc1ccc(CN2CCCC(OC(c3ccc(F)cc3)c3ccc(F)cc3)C2)c(O)c1` (stereo unspecified) as the compound, how does the inhibition read?
**A.** 8.89%

**Q.** `O=C(NCCN1CCC(c2ncc(-c3ccccc3)o2)CC1)c1ccc(NC(=O)c2ccc(Cl)cc2)cc1` was tested. Which inhibition did it give?
**A.** 2.19%

**Q.** With `CN(CCN)Cc1cccc(-c2ccc(-c3nc4cc(C(F)(F)F)ccc4[nH]3)s2)c1` as the compound, how does the inhibition read?
**A.** 11.3%

**Q.** For `COc1ccc2nccc([C@@H](O)CN3CCC(NCc4cc5ccccc5nn4)CC3)c2c1`, which inhibition is on record?
**A.** 7.17%
